LASV entry inh: qHTS for Inhibitors of binding or entry into cells for Lassa Virus | Lassa virus pseudotype entry inhibition, cell reporter | 1.2% of 300,000 active | Potency, µM (top dose mostly 37.9 µM), for the others: top-dose activity change, negative = inhibition, most hits filed as inhibitors | AID 540256, 2011; calls by dose curve; tested in HEK293 cells; further: potency means the concentration at half of the fitted maximal effect; nearly all actives have a fitted effect of over 50% in size
FMDV antiviral: High Throughput Screening for Foot and Mouth Disease Virus Antivirals. Potency, µM (highest dose often 57.9 µM), for the others: at the highest dose activity change, negative = inhibition, usual class: inhibitors. 1.2% of 410,000 active. AID 1159524, 2015. FMDV antiviral cell-based qHTS; calls by dose curve; tested in HEK293T cells; further: read-out not given here; potency means the concentration at half of the fitted maximal effect; nearly all actives have a fitted effect of over 45% in size
HCMV antiviral: qHTS Assay for inhibitors of the human cytomegalovirus (HCMV) | HFF cells, HCMV-luciferase reporter, 72 h; hits give low values | activity change, negative = inhibition, % at 57.5 µM | 4.5% of 410,000 active | AID 1259415, 2018; in the data active means activity change below about -60%; inconclusive means no clear call, values can overlap the other calls; inactive means above about -39%
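Steps: HFFs plated, 16 h 37C; compounds added; HCMV-luciferase added to MOI 1 PFU/cell; 72 h 37C; OneGlo reagent, 5 min room temperature; luminescence read, normalized to controls.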
Marburg entry inh: qHTS for inhibitors of binding or entry into cells for Marburg Virus | AID 540276, 2011 | Potency, µM (series often up to 37.8 µM), without a hit: top-dose activity change, negative = inhibition, actives largely listed as inhibitors | Marburg virus pseudotyped entry inhibition, cell reporter | 1.8% of 300,000 active; calls by dose curve; tested in HEK293 cells; further: potency means the concentration at half of the fitted maximal effect
HCV inh: qHTS Assay for Inhibitors of Hepatitis C Virus (HCV); 3.4% of 340,000 active; Potency, µM (titrated, usually from 41.8 µM), for inactives: at the top dose activity change, negative = inhibition, hits mostly inhibitors; Huh7.5.1 HCVcc-Cre infection, luciferase reporter, 44 h; active means well fitted inhibition curve with a large enough effect; inconclusive means small, poorly fitted or top-dose-only effect, or another doubt; inactive means no such curve, though single readings can be large or run the other way; further: potency means the concentration at half of the fitted maximal effect
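1,000 cells/well; 4 h culture; + compound; + HCVcc-Cre (~0.5 moi); 44 h; luciferase substrate, RT 15 min; read 15 sec.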
Starred values were filed as active, the others as inactive; ? = inconclusive; · = no result given; ! = not confirmed by another sample; [ ] = remark or other dose. This is a sample that favours compounds with a hit; in the whole collection about 7.9% have one here. On the % scale 0 is the no-effect control and ±100 the full control effect.

SMILES	LASV entry inh	FMDV antiviral	HCMV antiviral	Marburg entry inh	HCV inh
Cc1c(NC(=O)OCCSc2nc(N(C)C)nc(N(C)C)n2)sc(=S)n1C	-13.2%	·	?	-15.5%	14.1µM*
COC(=O)c1sc(NC(=O)c2ccc(Cn3cc(Cl)cn3)o2)c(C#N)c1C	-2.5%	?	-105.9*	?	-2.8%
CC(Oc1cccc(Br)c1)C(=O)NNC(=O)c1ccccn1 (centres undefined)	·	0.0%	·	·	5.01µM*
FC(F)(F)c1cnc(NNC(=S)Nc2ccccc2Cl)c(Cl)c1	?	10µM*	-100.1*	?	?
Cc1c(C(=O)N2CCCC2)sc2ncnc(NCCCN3CCOCC3)c12	·	-5.4%	·	·	·
Cc1ccc(-n2c(/C=C/c3ccc4c(c3)OCO4)nc3ccccc3c2=O)cc1	10.0%	·	-101.6*	?	3.7%
Cc1ccc(/C=N/NC(=O)c2nnn(-c3nonc3N)c2CNc2ccccc2)cc1	·	-5.5%	-39.6	·	?
Nc1ccc(Oc2ccc([N+](=O)[O-])cc2[N+](=O)[O-])cc1	-10.3%	-20.5%	?	-23.5%	-19.3%
CCCCCC1C(=O)O[C@H](C)[C@@H](NC(=O)c2cccc(NC=O)c2O)C(=O)OC(C)C1OC(=O)CC(C)C (some centres undefined)	·	39.8µM*	·	·	·
Oc1ccc[n+](CCCCC[n+]2cccc(O)c2)c1	·	-14.4%	-12.6	1.1%	9.6%
Cc1cc(C)n(-c2nc3cc(Cl)ccc3nc2Nc2ccc(CC(=O)O)cc2)n1	-4.9%[46.1 µM]	-18.1%	2.1	3.8%[46.1 µM]	·
O=c1c2ccccc2oc2ccc(C#CC3(O)CCCCC3)cc12	·	31.6µM*	-34.7	·	?
O=C(Nc1cccc(O)c1)c1cc(-c2ccccc2Cl)on1	5.01µM*	11.2µM*	-23.8	7.08µM*	0.5%
COc1ccc(Oc2nc(C)nc3c2oc2ccccc23)cc1	?	?	-67.7*	?	8.91µM*
CNc1nc(-c2ccc3c(c2)CCN3C(=O)c2ccc(F)cc2)cs1	·	2.1%	-18.7	·	?
CC1=CC2OC3CC4OC(=O)C=CC=CC(C(C)O)OCC(O)C(C)CC(=O)OCC2(CC1O)C4(C)C31CO1 (centres undefined)	?	·	-97.3*	-71.8%	·
COc1ccc(-n2c(/C=C/c3ccc4c(c3)OCO4)nc3ccccc3c2=O)cc1	-17.2%	?	-84.0*	?	?
CCC(=O)Oc1ccc(NC(=O)CSCc2ccccc2)cc1	·	63.2%	-72.8*	·	-1.3%
O=C(c1cc(-c2ccccc2Cl)on1)N1CCCC1	?	-20.0%	?	11.2µM*	-9.5%
O=C(NCCc1ccccc1)O[C@H]1CC[C@@]23CCCN2C(=O)CCC[C@H]3[C@H]1Cc1ccccc1	·	·	-3.4	·	·
O=C(NCCSCc1ccccc1)C1CCN(S(=O)(=O)Cc2ccccc2)CC1	-3.5%[46.1 µM]	-20.6%	-14.2	-22.7%[46.1 µM]	·
O=C(CN1CCCC1)Nc1nc(-c2ccc3c(c2)CCN3C(=O)c2ccccc2F)cs1	?	3.0%	·	?	10µM*
O=C(c1ccc(C(F)(F)F)cc1)C1CCCN(C(=O)CCc2ccncc2)C1 (centres undefined)	-29.9%[46.1 µM]	?	-21.2	?	11.2µM*
CCn1c(SCC(=O)Nc2nc3ccc(C)cc3s2)nc2c(c1=O)SC(C)C2 (centres undefined)	-27.5%	?	·	?	7.94µM*
Cn1c2ccccc2c(=O)c2cc(C#Cc3ccsc3)ccc21	·	25.8%	61.5	·	10.1%
SMILES	LASV entry inh	FMDV antiviral	HCMV antiviral	Marburg entry inh	HCV inh
O=C(Nc1ccc(-c2cc(C(F)(F)F)nn2-c2ccccc2)cc1)c1cccc(F)c1	?	-10.9%	-94.7*	?	·
COc1ccc(Cl)cc1-n1cc(-c2ccccc2)nc1SCC(=O)Nc1ccc(C)cc1	-14.3%[46.1 µM]	-1.3%	-6.1	·	·
COc1cc(=O)n2c(c1C(=O)N(C)Cc1nonc1C)CCN(Cc1cc(C)ccc1C)CC2	·	-19.0%	·	·	·
COC(=O)c1ccccc1NC(=S)N(Cc1ccc2c(c1)OCO2)Cc1cc2cc(OC)ccc2[nH]c1=O	?	-11.3%	?	?	11.2µM*
c1ccc(Nc2nc(NCC3CCCO3)c3ccccc3n2)cc1 (centres undefined)	?	28.2µM*	?	?	7.08µM*
CCOCN(C(=O)Cn1c(CC(C)C)nc2ccccc21)c1c(C)cccc1CC	-18.6%[46.1 µM]	-29.6%	-61.5*	?	·
Clc1cnc(Oc2ccc(Oc3ncc(Cl)cc3Cl)cc2)c(Cl)c1	?	-10.4%	-24.5	1µM*!	22.8%
CNC(=O)c1cccnc1Nc1cccc(C(F)(F)F)c1	0.5%	0.0%	14.3	30.9%	10µM*
COc1ccc(N2CC(C)(C)C[C@H]2/C=C/C(=O)OC(C)(C)C)cc1	·	·	-7.3	·	·
Nc1nonc1-n1nnc(C(=O)N/N=C/c2ccncc2)c1-c1ccccc1	·	-17.3%	-14.2	?	15.0%
COc1ccc(-c2c(C)nn3c(C(F)(F)F)cc(-c4ccccc4)nc23)cc1	1.7%[46.1 µM]	0.0%	-4.7	1.0%[46.1 µM]	·
CCOC(=O)c1ccc(NC(=S)N(CCCN2CCCC(C)C2)Cc2cccs2)cc1 (centres undefined)	?	7.2%	7.9	?	-8.9%
Cc1ccc(-c2nn3c(=O)cc(CN4CCN(C(=O)/C=C/c5ccccc5)CC4)nc3s2)cc1	?	-20.7%	4.8	·	·
Cc1ccccc1-c1ccc2ncnc(NCc3cccnc3)c2c1	·	-21.5%	·	·	·
O=C(Nc1ccc2c(c1)oc1ccccc12)C1CC1	12.4%	27.9%	86.1	?	10µM*
CCn1c(SCC(=O)Nc2nc3ccccc3s2)nc2c(c1=O)SC(C)C2 (centres undefined)	-26.7%	31.6µM*	-39.7	?	?
COc1ccc(Nc2nc(NCC3CCCO3)c3ccccc3n2)c(OC)c1 (centres undefined)	-25.9%	?	-90.7*	?	10µM*
COc1ccc(C(=O)N2c3ccccc3C(C)(c3ccc(Cl)cc3)CC2(C)C)cc1 (centres undefined)	-20.5%[46.1 µM]	-6.6%	-93.2*	·	·
COc1ccc(-n2cc(CNCc3cccnc3)c(-c3cccc(F)c3)n2)cc1	9.7%	29.6%	11.5	?	0.0%
Cc1cccc(NC(=S)NNc2ncc(C(F)(F)F)cc2Cl)c1	18.4µM*	?	?	?	11.2µM*
CCOC(=O)C(=O)Nc1nnc2n1CCS2	-10.0%[46.1 µM]	-3.6%	1.3	·	·
CCc1ccccc1NC(=O)c1cnc(N2CCCCC2)c2ccccc12	-5.9%[46.1 µM]	0.0%	-8.3	·	·
CCc1nnc(NC(=O)c2ccc(-c3ccccc3F)o2)s1	?	37.9%	0.0	14.6%[46.1 µM]	-11.7%
CCCOC(=O)Nc1ccc([As](=O)(O)O)cc1NC(=O)OCCC	20.9%[46.1 µM]	-8.0%	-80.1*	9.0%[46.1 µM]	25.9%

Source: PubChem (National Center for Advancing Translational Sciences (NCATS))
